# High-throughput results as filed in PubChem.
# MCF10A rerep = DNA re-replication induction in MCF 10a cells. Potency, µM (doses to about 46.1 µM), without a hit: at the top dose activity, positive = re-replication, usual class: activators. MCF 10A DNA re-replication, Hoechst nuclear intensity, 48 h. 2.9% of 350,000 active. AID 624296; also: % of control where 0% means no effect; nearly all actives have a fitted effect of over 50% in size
# KB-3-1 tox = kills parental KB-3-1 adenocarcinoma cells; 1.4% of 400,000 active; KB-3-1 viability, CellTiter-Glo ATP luminescence, 72 h; Potency, µM (doses to about 46.1 µM), most hits filed as cytotoxic; also: % is scaled to controls: 0 for no effect and ±100 for the full control effect; nearly all actives have a fitted effect of over 60% in size
#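 Cytotoxicity in the drug-sensitive parental line KB-3-1 was scored as loss of CellTiter-Glo luminescence following 72 h incubation with compound. Values come from curve fitting of normalized concentration-response data.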
# HT1080 IDH1KD tx = HT-1080 IDH1 knockdown cell toxicity (counter line); HT-1080 IDH1 knockdown viability, ATP luminescence, 48 h; Potency, µM (series often up to 46.1 µM), without a hit: top-dose activity, negative = toxicity, most hits filed as cytotoxic; 2% of 360,000 active;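 also: 0% = DMSO wells and -100% = cell-free medium wells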
#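 Using the IDH1-knockdown HT-1080 line run in the same batch and compound series as the NT line, viability after 48 h at 37 °C was determined by CellTiter-Glo luminescence and expressed as % activity.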
# KB-V1 MDR tox = kills drug-selected multidrug resistant KB-V1 cells | KB-V1 MDR cells viability, CellTiter-Glo, 72 h | Potency, µM (top dose mostly 46.1 µM), hits mostly cytotoxic | 3.4% of 400,000 active; also: % is scaled to controls: 0 for no effect and ±100 for the full control effect; nearly all actives have a fitted effect of over 60% in size
#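 KB-V1 MDR subline cells in DMEM (phenol-red free, 10% FBS) exposed to compounds in qHTS concentration series for 72 h at 37 degrees C. Viability read by CellTiter-Glo luminescence; concentration-effect curves fitted after normalization and correction.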
# SW480 rereplic = DNA re-replication induction in SW480 cells | 1.8% of 340,000 active | SW480 DNA re-replication, Hoechst DNA content imaging, 48 h | Potency, µM (highest dose often 46.1 µM), for the others: at the top dose re-replication activation, actives largely listed as activators; also: % of control where 0% means no effect; nearly all actives have a fitted effect of over 55% in size
#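 Treated cells incubate 48 hr (37 C, 5% CO2), are stained 40 min with Hoechst, and nuclear fluorescence is enumerated; a rise in nuclei with high DNA signal marks re-replication.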
# HT1080-NT tox = kills 2HG-producing HT-1080-NT fibrosarcoma cells; HT-1080-NT fibrosarcoma viability, CellTiter-Glo ATP luminescence, 48 h; Potency, µM (top dose mostly 46.1 µM), for the others: at the top dose activity, negative = less viability, hits mostly cytotoxic; 1.6% of 360,000 active;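 also: NT is the 2HG producing partner of a matched IDH1 knockdown line; 0% = DMSO-treated cells and -100% = media-only wells without cells; nearly all actives have a fitted effect of over 55% in size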
#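 Viability by CellTiter-Glo luminescence after 48 h compound exposure at 37C of HT-1080-NT cells (750/well, RPMI, 5% FBS). % activity scaled between DMSO wells and medium-only wells, then curve-fitted and categorized by curve class.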
# * hit, by the source's call; i = inactive; ? = inconclusive; nt = not tested or not shown; ! = not confirmed by another sample; [ ] = remark or other dose. The list is not random: actives were taken first. Their share in the collection is about 8%. Calls follow the shape of the dose curve; as a rule, active = well fitted curve in the direction sought with a large enough effect; inconclusive = small, poorly fitted or top-dose-only effect, or another doubt; inactive = no such curve, though single readings can be large; an effect the other way counts as inactive or inconclusive. Potency is read from the fitted curve at half-maximal effect.
SMILES,MCF10A rerep,KB-3-1 tox,HT1080 IDH1KD tx,KB-V1 MDR tox,SW480 rereplic,HT1080-NT tox
CCCCc1ccc(-c2csc(/C(C#N)=C\c3ccco3)n2)cc1,18µM*,i,-1%,i,?,2%
C=CCOC(=O)/C(=C/c1cccc2ccccc12)NC(=O)c1ccccc1,28%,i,-1%,8.2µM*,-5%,6%
CCn1c(C)cc2c(c1=O)C(c1ccccc1)C(C(=O)OC)=C(N)O2 (stereo unspecified),16µM*,i,?,i,1%,9%[9.24 µM]
CN(N)C(=S)Nc1ccc(Cl)cc1,1%,i,8%,i,1%,24%
CCCn1c2ccccc2c2nc3ccccc3nc21,22µM*,i,-5%,i,?,-17%
Cc1ccc(C)c(C(=O)COC(=O)c2cc([N+](=O)[O-])ccc2NCCO)c1,16%,?,5%,?,-5%,-2%
O=[N+]([O-])c1cccc(S(=O)(=O)NCc2ccncc2)c1,-8%,i,-14%,?,-2%,?
CC(=O)c1ccc(/C=C/c2nc3ccccc3n2C)o1,18µM*,i,-11%,i,?,-13%
COC(=O)[C@@]12C[C@@H](CC(=O)NCc3cccs3)C(=O)N(Cc3cccc4ccccc34)C1=CCC(C)(C)C2,nt,?,?,16µM*,nt,?
COCCn1c(SCCCC(=O)c2ccc(Br)cc2)nnc1-c1ccncc1,18%,10µM*,-18%,2.6µM*,1%,-4%
O=C(CSc1ccccc1)N1CCN(c2ccccn2)CC1,-5%,i,12%,i,?,-1%
CCOC(=O)c1ccc(NC(=O)c2sc3nc(N4CCOCC4)c4c(c3c2N)CCCC4)cc1,2.1µM*,i,0%,i,?,1%
COC(=O)c1ccc(NC(=O)C(=O)N2CCN(C(=S)Nc3cccc(OC)c3)CC2)cc1,-2%,i,24%,18µM*,-27%,5%
COc1ccc(C(O)P(=O)(OCC(C)C)OCC(C)C)c(OC)c1 (stereo unspecified),-2%,i,11%,16µM*,-3%,13%
COc1cc(/C=N/NC(=O)c2ccc(COc3ccccc3Cl)o2)cc(Br)c1O,7%,i,5%,i,-12%,8%
CN(C)Cc1cc(OCc2ccccc2)cc(CN(C)C)c1O,nt,i,-1%,i,nt,-2%
COc1ccc2oc(C(=O)Nc3ccc(S(=O)(=O)N(C)C4CCN(C)CC4)cc3)c(C)c2c1,15%,?,18µM*,i,?,23µM*
COC(=O)c1ccc2nc(-c3ccc(Cl)cc3)c(CC3CCCCC3)n2c1,nt,?,13%,16µM*,nt,11%
Cc1c(C(=O)NCCS(=O)(=O)N2CCN(c3ccccc3F)CC2)cccc1[N+](=O)[O-],?,23µM*,?,?,?,?
COc1ccc(C(CC(=O)c2ccccc2)S(=O)(=O)c2ccc(C)cc2)cc1 (stereo unspecified),?,i,1%,i,?,16%
COc1ccc(-c2csc(N(CCc3ccc(OC)c(OC)c3)C(=O)COc3ccccc3)n2)cc1,6%,i,12%,3.7µM*,-9%,5%
CC(C)c1ccc(CN2CCN(C(=O)CSc3nnnn3C3CC3)CC2)cc1,2%,?,-4%,i,2%,?
COc1ccc(-c2csc(N3C(=O)C4C5c6ccccc6C(c6ccccc65)C4C3=O)n2)cc1 (stereo unspecified),-1%,i,?,6.5µM*,-5%,17%
c1ccc2c(Nc3nnc(-c4ccncc4)s3)cccc2c1,-5%,i,-7%,15µM*,-1%,4%
COc1ccc(CCN(C(=S)Nc2ccccc2)C2CC(=O)N(c3ccccc3)C2=O)cc1 (stereo unspecified),2%,i,-5%,i,0%,-3%
SMILES,MCF10A rerep,KB-3-1 tox,HT1080 IDH1KD tx,KB-V1 MDR tox,SW480 rereplic,HT1080-NT tox
CCOC(=O)c1c(C)nn(-c2ccc(NC(=O)c3c(C)noc3C)cc2)c1C,14%,i,-2%,i,-2%,-15%
CC1CCCCC1NC(=O)CCNS(=O)(=O)c1ccc2c(c1)CCC(=O)N2 (stereo unspecified),?,i,2%,i,13%,6%
Fc1ccc(-c2nc3n(n2)Cc2ccccc2-3)cc1,14%,?,15µM*,?,1%,26µM*
CCN1CCN(Cc2ccc(NC(=O)c3cc(NC(=O)c4cc(-c5ccc(OC)cc5)n[nH]4)cc(OC)c3)cc2C(F)(F)F)CC1,9%,i,?,16µM*,28%,?
CCC(=O)OCc1cnc(C)c2oc(=O)c(C(=O)Nc3ccccc3C(F)(F)F)cc12,nt,i,nt,i,nt,nt
COC(=O)[C@]12CCCCC=C1N(Cc1ccc3c(c1)OCO3)C(=O)[C@H](CC(=O)N1CCC(c3ccccc3)CC1)C2,nt,i,-13%,i,nt,-24%
COc1ccccc1NC(CC(=O)c1ccccc1)C(=O)OCC(=O)c1ccc(C)c(C)c1 (stereo unspecified),11%,i,3%,i,3%,1%
CC1(C(=O)OCC(=O)NNC(=O)COc2ccc(Cl)cc2)CC1(Cl)Cl (stereo unspecified),-1%,i,1%,i,-5%,1%
COc1ccccc1/C=C/C=N/Nc1cccc(C(=O)O)c1,21µM*,i,0%,i,7%,1%
Cc1ccc(N=C2SC(C(=O)Nc3ccc(OC(F)(F)F)cc3)C(N)=C2C(=O)Nc2c(C)cc(C)cc2C)cc1 (stereo unspecified),3.7µM*,?,18µM*,?,12%,15µM*
COC(=O)C[C@@H]1C=C[C@H](NC(=O)Nc2ccc(F)cc2)[C@@H](CO)O1,nt,i,?,i,nt,24%
CCOC(=O)N1CCC(NC(=O)C2CCN(S(=O)(=O)c3cccs3)CC2)CC1,-19%,i,-2%,i,-5%,7%
O=C(CCCN1C(=O)/C(=C/c2ccccc2Cl)SC1=S)N1CCOCC1,?,?,-1%,i,?,-6%
C=CCSc1cc(C)nc2c(-c3ccc(Cl)cc3)c(C)nn12,21µM*,i,2%,?,?,11%
N=c1c(C(=O)NCC2CCCO2)cc2c(=O)n3ccccc3nc2n1Cc1ccc(F)cc1 (stereo unspecified),9.2µM*,i,-8%,i,18µM*,-1%
C=CCOc1ccc(C[C@H](N)C(=O)NC[C@H]2O[C@@H](n3cnc4c(N)ncnc43)[C@H](O)[C@@H]2O)cc1,-1%,i,4%,i,13%,-1%
O=C(CN1CCN(Cc2ccccc2)CC1)Nc1ccc([N+](=O)[O-])cc1C(=O)Nc1ccccc1F,28%,i,21µM*,?,-2%,16µM*
O=C(/C=C/c1ccccc1Cl)c1ccc[nH]1,?,?,?,i,4.6µM*,?
O=C(c1cc2ccccc2o1)N1CCCCCC1,?,i,1%,i,-2%,0%
